Most compounds without a hit are left out; they make up all but 0.86% or so of the library.
TAR Tat displ: HIV-1 TAR-Tat binding disruption | HIV-1 TAR RNA, Tat peptide displacement FRET; stronger effect = higher value | z-score (test concentration not listed) | 100,000 compounds, 0.6% hits | AID 1259389; active means z-score of 3 or more in at least 2 runs
CDC25B-CDK2 inh: human CDC25B-CDK2/CyclinA binding inhibition. P30305+P24941. HTRF CDC25B-CDK2/CyclinA binding, anti-His/anti-Flag; stronger effect = higher value. z-score (concentration not given with the values). 94,000 compounds, 0.72% hits; in the data active means z-score above about 3.2
* marks the source's active call; other numbers are inactive results; nt = no result given.

SMILES | TAR Tat displ | CDC25B-CDK2 inh
CN(C)S(=O)(=O)c1ccc(C(=O)Nc2sc3c(c2C(N)=O)CCCC3)cc1 | 3.39 | -2.28
CCOc1ccc(C2CC(=O)N3CN(C)CSC3=C2C#N)cc1OC (stereo unspecified) | -0.1 | 3.64*
CCOc1cc(C2CC(=O)N3CN(c4ccc(OC)cc4OC)CSC3=C2C#N)ccc1O (stereo unspecified) | -1.13 | 3.12*
O=C(COc1ccccc1)N1N=C(C2CCCCC2)CC1(O)C(F)(F)F (stereo unspecified) | nt | -1.76
Cc1ccc2[nH]c(CSc3nnc(-c4ccccc4)n3C)cc(=O)c2c1 | -0.64 | nt
CC(C)N1CCn2c(nc3cc(NC(=O)c4ccco4)ccc32)C1 | 18.7* | 10.3*
COc1ccc2cc3c(nc2c1)N(C(=O)c1ccccc1Br)CC3 | -0.66 | -1.4
O=C1c2ccccc2-c2onc3c(N4CCOCC4)cc(NC4CCCCC4)c1c23 | 0.24 | -0.89
CC1CCN(c2c(NCC3CCC(C(=O)Nc4ccccn4)CC3)c(=O)c2=O)CC1 (stereo unspecified) | 2.52 | -1.01
CC(=O)Nc1ccc(NC(=O)c2nccnc2C(=O)O)cn1 | nt | 11.4*
CCOC(=O)Cn1c(=O)oc2cc(S(=O)(=O)NC3CCCCC3C)ccc21 (stereo unspecified) | 1.15 | 0.93
Oc1cc(O)c2c(c1)O[C@H](c1cc(O)c(O)c(O)c1)[C@H](O)C2 | 29.9* | nt
NC(=O)c1nc(Nc2ccccc2)sc1NC(=O)CC1CCCC1 | -0.23 | nt
O=C(O)c1cccc2cccc(C(=O)O)c12 | nt | -1.33
Cc1nn(-c2ccc3nnc(C)n3n2)c2c1C(c1ccc(OCc3ccc(F)cc3)cc1)CC(=O)N2 (stereo unspecified) | 0.54 | nt
CSc1ccc(C2CC(=O)N3CN(c4ccccc4)CSC3=C2C#N)cc1 (stereo unspecified) | -1.24 | 4.07*
N#CC1=C2SCN(c3ccc(F)cc3)CN2C(=O)CC1c1cccc(F)c1 (stereo unspecified) | -3.91 | 6.44*
CCOc1ccc(S(=O)(=O)N(C(=O)c2ccco2)c2cc3sc(=O)oc3c3ccccc23)cc1 | 0.98 | -0.58
CN(Cc1ccco1)C(=O)c1ccc(CNS(=O)(=O)c2ccc3c(c2)C(C)(C)C(=O)N3C)cc1 | -0.94 | nt
CCc1cc(C=N)c([S-])s1.CCc1cc(C=N)c([S-])s1.[Zn+2] | nt | 19.3*
Cc1ccc(S(=O)(=O)/N=C2\C=C(n3cnc4ccccc43)C(=O)c3ccccc32)cc1 | nt | 17.3*
O=C(Nc1ccccc1SCc1cc(=O)n2c(-c3ccccc3)csc2n1)c1ccco1 | 8.39* | nt
CCn1cc(C(=O)Nc2nccs2)c(=O)c2ccc(C)nc21 | nt | -0.56
O=C(NC1CCCC1)c1sc2ncccc2c1-n1cccc1 | 0.36 | nt
O=C(O)c1cc(O)c2c(c1)C(=O)c1cc(O)cc(O)c1C2=O | 9.5* | nt
SMILES | TAR Tat displ | CDC25B-CDK2 inh
O=S(=O)(c1cc(S(=O)(=O)N2CCOCC2)c(Cl)s1)N1CCOCC1 | nt | -2.17
O=C(O)CSc1n[nH]c2nc3ccccc3n12 | nt | -0.73
O=C(NC1CCSC1=O)c1ccc(-c2ccccc2)cc1 (stereo unspecified) | 2.03 | -3.17
COC(=O)c1sc(N2C(=O)c3oc4ccc(C)cc4c(=O)c3C2c2ccc(C)cc2)nc1C (stereo unspecified) | 1.96 | -1.5
CCOC(=O)c1c(C)[nH]c(CCC(=O)NCC2CCCN2CC)c1C (stereo unspecified) | 0.83 | nt
CCOC(=O)c1[nH]c2sc3c(c2c1N)CCCC3 | 5.16* | 16.8*
CCN(CC)c1ccc(NS(=O)(=O)c2ccc3c(c2)CC(C)N3C(=O)C2CCC2)c(C)c1 (stereo unspecified) | 0.5 | nt

Bioassay records: PubChem BioAssay, Center for Chemical Genomics, University of Michigan
